# Source: PubChem BioAssay (NCATS)
# Unmarked numbers belong to inactive results. Records with an inconclusive call do not appear. Entries that show only a call come without a potency. Active and inactive are the calls of the source. Unless noted, calls come from the whole dose curve; as a rule, active = well fitted curve in the direction sought with a large enough effect; inconclusive = small, poorly fitted or top-dose-only effect, or another doubt; inactive = no such curve, though single readings can be large; an effect the other way counts as inactive or inconclusive.
# Assays:
# [1] = target: Cytochrome P450 1A2 (Homo sapiens) (UniProt P05177); experiment: p450-cyp1a2 (AID 410; calls by dose curve; note: potency is the fitted concentration of half-maximal effect)
# Outline: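 Read-out is luminescence from luciferin produced by CYP1A2 demethylation of Luciferin-ME (100uM, at Km). Detection reagent stopped the 60 min NADPH-dependent reaction; signals were normalized to 57 uM furafylline.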
# [2] = target: Glucocorticoid receptor (Homo sapiens) (UniProt P04150); experiment: GR-GFP Redistribution (AID 450;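 active = compounds whose dose series gives a full or clear partial fitted curve of increased nuclear translocation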; note: potency is the fitted concentration of half-maximal effect); details: U2OS GR-GFP nuclear translocation, laser cytometry, 2 h
# [3] = target: Glucocorticoid receptor (Homo sapiens) (UniProt P04150); experiment: GR-EFC Redistribution (AID 451; calls by dose curve; note: potency is the fitted concentration of half-maximal effect); details: CHO-K1 GR-EFC translocation, beta-gal luminescence, 2 h
# Outline: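 CHO-K1 cells stably expressing nuclear-localized β-gal enzyme acceptor and GR fused C-terminally to the enzyme donor fragment; ligand-driven nuclear translocation restores β-gal by complementation. Compounds titrated up to 46 uM final, 2 h at 37 °C; luminescence read.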
# [4] = target: Mitogen-activated protein kinase 10 (Mus musculus) (UniProt Q61831); experiment: JNK3 AlphaScreen Assay (AID 530; active = well fitted curve in either direction with a large enough effect, not every such curve was filed as active;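 note: kinase came from lysate of stimulated human HepG2 cells; signal reports phosphorylation of biotinylated GST-cJun 1-79 at Ser73 with 10 µM ATP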)
# Outline: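 Biotinylated GST-cJun(1-79) served as substrate for JNK3 in HepG2 lysates stimulated with IL-1beta and TNF-alpha. ATP was 10 uM final, pH 7.6. Ser73 phosphorylation was quantified by AlphaScreen (680 nm excitation).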
# [5] = target: 3',5'-cyclic-AMP phosphodiesterase 4B (Homo sapiens) (UniProt Q07343); experiment: qHTS Assay for Inhibitors of PDE-IV (AID 607; active = well fitted activation curve with a large enough effect in the main read-out, with a control signal flat, not every such curve was filed as active)
# Outline: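 HEK293 ACTOne cells with CNG channel (1000/well), endogenous PDE4; membrane potential dye, compounds up to 22.9 uM final. Fluorescence Ex 535/Em 590; RO 20-1724 (100 uM final) as reference.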
# [6] = target: Cytochrome P450 2C9 (Homo sapiens) (UniProt P11712); experiment: qHTS Assay for Inhibitors and Substrates of Cytochrome P450 2C9 (AID 883); note: nearly all actives have a fitted effect of over 60% in size
# Outline: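 A luminogenic readout tracked human CYP2C9 (10nM) converting deoxyluciferin (100uM, at KM) in 25mM KPO4 during 60 min at 37C with regenerated NADPH. Values normalized to 57uM sulphaphenazole as complete inhibition.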
# [7] = target: Cytochrome P450 2D6 (Homo sapiens) (UniProt P10635); experiment: qHTS Assay for Inhibitors and Substrates of Cytochrome P450 2D6 (AID 891); note: nearly all actives have a fitted effect of over 60% in size; note: potency is the fitted concentration of half-maximal effect;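 for activity change, negative = inhibition: luciferin methyl ether substrate demethylated by CYP2D6 with NADPH regeneration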
# Outline: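 Luminescent read-out of luciferin formed by 5 nM human CYP2D6 demethylating 30 uM Luciferin-ME EGE (Km level) over 60 min at room temperature after NADPH regeneration addition. Data normalized to full inhibition by 1.43 uM quinidine.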
# [8] = target: Cytochrome P450 2C19 (Homo sapiens) (UniProt P33261); experiment: qHTS Assay for Inhibitors and Substrates of Cytochrome P450 2C19 (AID 899); note: nearly all actives have a fitted effect of over 60% in size; note: potency is the fitted concentration of half-maximal effect
# Outline: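 NADPH-dependent conversion of Luciferin-H EGE (10uM, at KM) by 5nM enzyme in 50mM KPO4, 60 min at 37C following 10 min compound preincubation. Stopped with luciferin detection buffer; luminescence read after 20 min.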
# [9] = AP1 Signaling Pathway (AID 357; active = well fitted curve in either direction with a large enough effect, not every such curve was filed as active;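 note: ME-180 reporter cells stimulated with EGF at its EC50 level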); details: ME-180 AP-1-bla reporter, EGF-induced, beta-lactamase ratio, 5 h; at 17.2 µM (top of the series) unless noted
# Outline: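 Titration-series screen for positive or negative modulators of EC50 EGF-induced signaling in ME-180 cells carrying an AP-1-driven beta-lactamase reporter. After 5 hours at 37 degrees Celsius, CCF4 460nm/530nm emission ratio gave %Activity; AC50 values derived.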
# [10] = Stat Signaling Pathway (AID 446; active = well fitted curve in either direction with a large enough effect, not every such curve was filed as active;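 note: ME-180 cervical cancer cells given 40 pM IL-6 alongside compound; SIE-controlled beta-lactamase reporter measured as 460/530 nm FRET emission ratio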)
# Outline: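 Normalization used AC90 stimulation (300 pM IL-6) and AC90 inhibition (125 nM pan-JAK inhibitor at 40 pM IL-6). The underlying signal is SIE-driven beta-lactamase in ME-180 cells after 5 h IL-6 exposure with compound.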
# [11] = target: Guanine nucleotide-binding protein G(i) subunit alpha-1 (Homo sapiens) (UniProt P63096); experiment: qHTS Assay for Inhibitors of RGS12 GoLoco Motif Activity (Green Fluorophore) (AID 879);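 note: negative values mean loss of peptide binding seen as reduced polarization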
# Outline: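 A drop in FITC polarization marked displacement of the FITC-tagged RGS12 GoLoco peptide (10 nM) from Gαi1 (50 nM). Compounds were incubated 10 min at room temperature in Tris pH 7.5 buffer containing 150 mM NaCl, 0.1 mM GDP and 0.05% NP40; unlabeled peptide titration served as control.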
# [12] = target: Pyruvate kinase PKM (Homo sapiens) (UniProt P14618); experiment: qHTS Assay for Activators of Human Muscle Pyruvate Kinase (AID 954; active = well fitted curve in the direction sought with a large enough effect, not every such curve was filed as active)
# Outline: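 Compound pinned into substrate mix (0.5 mM PEP, 0.1 mM ADP), then 0.1 nM PKM2 added; 1 h, RT. Stop/detection luciferase reagent added, luminescence read. Normalized to no-inhibition and no-enzyme or reference-inhibitor controls.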
# [13] = target: Alpha-galactosidase (Coffea arabica) (UniProt Q42656); experiment: Counterscreen for Glucocerebrosidase Inhibitors: qHTS Assay for Coffee Bean alpha-Galactosidase at pH 4.5 (AID 957)
# Outline: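 Quantitative HTS of compounds (0.7 nM to 77 uM) against coffee bean alpha-galactosidase at pH 4.5, measuring 4-methylumbelliferone fluorescence released from 80 uM substrate.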
# [14] = target: Alpha-galactosidase A (Homo sapiens) (UniProt P06280); experiment: Counterscreen for Glucocerebrosidase Inhibitors: qHTS Assay for Human alpha-Galactosidase at pH 4.5 (AID 992)
# Outline: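 Steps: enzyme (2 nM final), then compound across 0.7 nM to 77 uM, then 80 uM fluorogenic galactopyranoside substrate; incubate 20 min at room temperature; quench at pH 10; measure fluorescence at 365/440 nm.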
# [15] = target: Alpha-galactosidase (Coffea arabica) (UniProt Q42656); experiment: Counterscreen for Glucocerebrosidase Inhibitors: qHTS Assay for Coffee Bean alpha-Galactosidase at pH 5.9 (AID 998)
# Outline: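 In 50 mM citric acid pH 5.9 with 0.005% Tween-20, coffee bean enzyme hydrolyses 80 uM 4-MU alpha-D-galactopyranoside over 20 min at RT. Activity is normalized to controls; AC50 comes from Hill-modelled concentration-response data.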
# [16] = qHTS Assay for Identification of Small Molecule Agonists for Thrombopoietin (TPO) Signaling Pathway (AID 917)
# Outline: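 Stimulation at the TPO EC50 (26 pM final) was used to detect activators. Ba/F3 mouse cells bearing human TPO receptor and a luciferase reporter under the Glycoprotein IIb promoter were exposed to compounds for 24 hrs at 37 C.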
# [17] = qHTS Assay for Identification of Small Molecule Agonists for Hypoxia Response Element Signaling Pathway (AID 914; active = well fitted activation curve with a large enough effect in the signal ratio, with a control signal flat, not every such curve was filed as active; the % refers to the signal ratio); details: ME-180 (cervical carcinoma) HRE-bla reporter, beta-lactamase ratio, CoCl2, 17 h; activation: hits give high values
# Outline: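 Reporter activity (beta-lactamase, CCF4 460nm/530nm ratio) in HRE-bla ME-180 cells is recorded after 17 h compound exposure with EC50 CoCl2 at 37 degrees Celsius. AC50 values come from titration data.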
# [18] = target: Cytochrome P450 3A4 (Homo sapiens) (UniProt P08684); experiment: qHTS Assay for Activators of Cytochrome P450 3A4 (AID 885); note: nearly all actives have a fitted effect of over 65% in size
# Outline: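 Human CYP3A4 dealkylates Luciferin-PPXE to luciferin, which luciferase detection converts to light. Substrate was at its KM (25uM), buffer 200mM KPO4, reaction 60 min at RT.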
# [19] = target: Ubiquitin carboxyl-terminal hydrolase 1 (Homo sapiens) (UniProt O94782); experiment: Inhibitors of USP1/UAF1: Pilot qHTS (AID 504865);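 note: rhodamine fluorescence freed from ubiquitin-rhodamine substrate followed over time; top concentration of the series differs between compounds; nearly all actives have a fitted effect of over 35% in size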
# Outline: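 USP1/UAF1 complex at 1 nM preincubated 15 min at room temperature with compound, then Ub-Rho substrate added at 150 nM final. Fluorescence (480/540 nm) read kinetically in 50 mM HEPES pH 7.8, 0.5 mM EDTA, 1 mM TCEP, 0.1 mg/ml BSA, 0.01% Tween-20.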
# [20] = target: DNA dC->dU-editing enzyme APOBEC-3G (Homo sapiens) (UniProt Q9HC16); experiment: qHTS for inhibitors of Vif-A3G interactions: Validation (AID 588379)
# Outline: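 Yellow fluorescence (Ex 488, Em 500-530) of Vif-coexpressing HeLa A3G-eYFP cells, scanned by Acumen cytometer, reports blocked A3G degradation. Cells plated at 700/well overnight at 37 deg C before compound addition, then a further overnight compound incubation at 37 deg C.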
# Sequence of Cytochrome P450 2D6 (Homo sapiens) (P10635 whole entry, looked up): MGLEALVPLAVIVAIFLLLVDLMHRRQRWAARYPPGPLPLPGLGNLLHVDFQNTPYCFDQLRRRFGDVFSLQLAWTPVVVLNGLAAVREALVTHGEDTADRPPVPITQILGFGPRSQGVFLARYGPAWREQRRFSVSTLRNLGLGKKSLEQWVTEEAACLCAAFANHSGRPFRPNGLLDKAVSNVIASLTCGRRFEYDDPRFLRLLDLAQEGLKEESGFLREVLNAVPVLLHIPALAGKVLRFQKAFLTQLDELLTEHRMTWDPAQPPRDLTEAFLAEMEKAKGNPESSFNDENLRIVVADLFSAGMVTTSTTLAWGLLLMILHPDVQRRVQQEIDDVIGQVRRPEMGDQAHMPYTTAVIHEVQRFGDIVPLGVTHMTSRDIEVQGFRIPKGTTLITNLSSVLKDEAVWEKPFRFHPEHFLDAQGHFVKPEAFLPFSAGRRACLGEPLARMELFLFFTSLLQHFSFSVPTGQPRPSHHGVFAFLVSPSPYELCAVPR
# Sequence of 3',5'-cyclic-AMP phosphodiesterase 4B (Homo sapiens) (Q07343 whole entry, looked up): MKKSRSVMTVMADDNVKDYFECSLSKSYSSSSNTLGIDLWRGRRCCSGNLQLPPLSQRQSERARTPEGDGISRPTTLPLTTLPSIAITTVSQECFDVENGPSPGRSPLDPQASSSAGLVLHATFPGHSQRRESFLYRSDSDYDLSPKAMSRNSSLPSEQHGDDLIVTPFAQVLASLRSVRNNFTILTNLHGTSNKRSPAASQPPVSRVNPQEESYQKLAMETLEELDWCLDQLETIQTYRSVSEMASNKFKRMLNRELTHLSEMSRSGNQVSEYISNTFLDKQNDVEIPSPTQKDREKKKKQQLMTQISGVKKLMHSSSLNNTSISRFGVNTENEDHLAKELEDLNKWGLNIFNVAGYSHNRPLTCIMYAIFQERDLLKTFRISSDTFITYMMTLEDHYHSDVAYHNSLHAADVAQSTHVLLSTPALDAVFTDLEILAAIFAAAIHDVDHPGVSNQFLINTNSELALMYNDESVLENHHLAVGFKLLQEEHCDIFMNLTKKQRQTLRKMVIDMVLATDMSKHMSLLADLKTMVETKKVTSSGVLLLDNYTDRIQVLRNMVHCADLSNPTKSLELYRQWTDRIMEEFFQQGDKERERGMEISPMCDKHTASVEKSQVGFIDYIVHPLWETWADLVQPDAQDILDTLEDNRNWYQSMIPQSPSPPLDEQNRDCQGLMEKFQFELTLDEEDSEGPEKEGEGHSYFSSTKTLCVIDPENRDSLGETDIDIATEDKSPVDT
# Sequence of Cytochrome P450 2C19 (Homo sapiens) (P33261 whole entry, looked up): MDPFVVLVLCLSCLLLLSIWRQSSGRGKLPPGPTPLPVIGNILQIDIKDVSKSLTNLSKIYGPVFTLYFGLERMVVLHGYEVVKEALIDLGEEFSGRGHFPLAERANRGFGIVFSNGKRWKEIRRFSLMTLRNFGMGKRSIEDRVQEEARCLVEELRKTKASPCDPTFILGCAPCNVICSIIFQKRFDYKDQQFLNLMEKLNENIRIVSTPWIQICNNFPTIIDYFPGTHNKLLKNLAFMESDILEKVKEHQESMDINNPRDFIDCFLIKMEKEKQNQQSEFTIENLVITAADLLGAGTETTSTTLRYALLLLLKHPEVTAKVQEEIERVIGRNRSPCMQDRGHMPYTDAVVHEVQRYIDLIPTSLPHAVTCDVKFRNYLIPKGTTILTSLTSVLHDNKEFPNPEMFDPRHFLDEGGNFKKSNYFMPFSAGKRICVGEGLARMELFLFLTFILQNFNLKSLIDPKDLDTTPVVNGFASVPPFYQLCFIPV
# Sequence of Alpha-galactosidase (Coffea arabica) (Q42656 whole entry, looked up): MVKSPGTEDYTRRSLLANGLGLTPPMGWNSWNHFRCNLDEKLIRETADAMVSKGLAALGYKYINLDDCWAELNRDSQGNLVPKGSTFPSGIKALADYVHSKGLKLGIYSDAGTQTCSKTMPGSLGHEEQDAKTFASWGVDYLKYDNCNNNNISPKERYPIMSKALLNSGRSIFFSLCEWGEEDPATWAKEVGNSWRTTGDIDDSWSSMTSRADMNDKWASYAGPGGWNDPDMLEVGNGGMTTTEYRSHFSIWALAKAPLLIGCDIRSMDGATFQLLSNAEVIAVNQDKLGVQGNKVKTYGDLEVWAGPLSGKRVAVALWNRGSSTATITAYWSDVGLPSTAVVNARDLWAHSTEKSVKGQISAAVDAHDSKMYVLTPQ
# Sequence of Cytochrome P450 1A2 (Homo sapiens) (P05177 whole entry, looked up): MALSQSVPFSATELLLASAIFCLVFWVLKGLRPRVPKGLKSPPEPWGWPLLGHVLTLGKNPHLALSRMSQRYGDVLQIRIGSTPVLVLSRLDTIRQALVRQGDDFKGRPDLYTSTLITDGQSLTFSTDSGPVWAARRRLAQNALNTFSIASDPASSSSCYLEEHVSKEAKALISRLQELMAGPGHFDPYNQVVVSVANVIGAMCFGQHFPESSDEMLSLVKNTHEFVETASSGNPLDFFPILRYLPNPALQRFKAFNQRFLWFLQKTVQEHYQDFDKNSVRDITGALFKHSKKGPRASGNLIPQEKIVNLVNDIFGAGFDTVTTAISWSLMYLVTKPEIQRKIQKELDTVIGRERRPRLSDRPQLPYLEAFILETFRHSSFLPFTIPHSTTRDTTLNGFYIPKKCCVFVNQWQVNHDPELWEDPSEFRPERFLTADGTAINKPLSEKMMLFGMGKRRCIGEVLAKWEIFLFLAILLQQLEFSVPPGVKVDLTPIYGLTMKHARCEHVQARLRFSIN
# Sequence of Glucocorticoid receptor (Homo sapiens) (P04150 whole entry, looked up, the tested form may be a part): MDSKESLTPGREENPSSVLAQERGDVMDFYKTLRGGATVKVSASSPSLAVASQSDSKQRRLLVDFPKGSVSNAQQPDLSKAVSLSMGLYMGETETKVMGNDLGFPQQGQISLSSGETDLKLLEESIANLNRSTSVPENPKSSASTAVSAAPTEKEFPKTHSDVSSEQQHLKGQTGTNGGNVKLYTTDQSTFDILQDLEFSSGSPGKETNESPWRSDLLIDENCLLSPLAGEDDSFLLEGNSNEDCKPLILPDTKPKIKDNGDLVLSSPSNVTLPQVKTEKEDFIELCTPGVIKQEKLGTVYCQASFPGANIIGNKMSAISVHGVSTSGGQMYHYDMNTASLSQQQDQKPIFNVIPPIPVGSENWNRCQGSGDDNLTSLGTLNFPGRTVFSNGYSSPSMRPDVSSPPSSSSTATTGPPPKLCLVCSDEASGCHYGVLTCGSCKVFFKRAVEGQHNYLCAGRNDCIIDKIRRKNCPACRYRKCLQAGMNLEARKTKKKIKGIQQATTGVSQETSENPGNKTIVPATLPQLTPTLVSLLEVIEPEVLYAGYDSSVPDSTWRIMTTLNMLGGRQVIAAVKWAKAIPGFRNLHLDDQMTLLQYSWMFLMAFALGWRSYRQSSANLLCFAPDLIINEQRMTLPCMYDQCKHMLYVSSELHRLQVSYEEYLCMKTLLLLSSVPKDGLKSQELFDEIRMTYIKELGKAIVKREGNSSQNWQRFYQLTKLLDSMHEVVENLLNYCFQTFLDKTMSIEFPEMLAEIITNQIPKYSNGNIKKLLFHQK
# Sequence of Cytochrome P450 2C9 (Homo sapiens) (P11712 whole entry, looked up): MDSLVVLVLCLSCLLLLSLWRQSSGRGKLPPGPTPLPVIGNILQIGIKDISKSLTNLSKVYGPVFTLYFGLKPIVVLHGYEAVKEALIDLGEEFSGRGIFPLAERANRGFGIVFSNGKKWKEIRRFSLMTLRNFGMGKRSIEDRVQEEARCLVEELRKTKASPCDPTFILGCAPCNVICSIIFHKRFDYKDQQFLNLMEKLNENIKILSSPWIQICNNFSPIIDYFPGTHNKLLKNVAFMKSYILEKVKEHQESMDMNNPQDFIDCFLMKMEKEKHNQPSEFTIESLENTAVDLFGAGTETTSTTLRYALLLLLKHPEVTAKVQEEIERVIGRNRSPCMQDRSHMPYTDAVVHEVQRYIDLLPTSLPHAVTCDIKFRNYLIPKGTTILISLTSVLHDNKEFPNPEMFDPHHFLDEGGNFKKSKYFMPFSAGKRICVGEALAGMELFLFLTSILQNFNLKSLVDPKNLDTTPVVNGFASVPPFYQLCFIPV
# Sequence of Guanine nucleotide-binding protein G(i) subunit alpha-1 (Homo sapiens) (P63096 whole entry, looked up): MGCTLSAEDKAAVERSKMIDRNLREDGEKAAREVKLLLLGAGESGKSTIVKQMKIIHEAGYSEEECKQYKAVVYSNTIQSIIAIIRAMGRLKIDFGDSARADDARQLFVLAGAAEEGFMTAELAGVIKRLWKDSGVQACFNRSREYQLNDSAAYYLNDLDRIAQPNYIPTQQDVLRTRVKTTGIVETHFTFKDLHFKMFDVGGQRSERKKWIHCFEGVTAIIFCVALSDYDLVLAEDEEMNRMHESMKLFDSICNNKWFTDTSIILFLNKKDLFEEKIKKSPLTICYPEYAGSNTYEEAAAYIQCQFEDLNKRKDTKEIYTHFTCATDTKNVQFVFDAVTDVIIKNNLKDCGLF
# Sequence of Pyruvate kinase PKM (Homo sapiens) (P14618 whole entry, looked up): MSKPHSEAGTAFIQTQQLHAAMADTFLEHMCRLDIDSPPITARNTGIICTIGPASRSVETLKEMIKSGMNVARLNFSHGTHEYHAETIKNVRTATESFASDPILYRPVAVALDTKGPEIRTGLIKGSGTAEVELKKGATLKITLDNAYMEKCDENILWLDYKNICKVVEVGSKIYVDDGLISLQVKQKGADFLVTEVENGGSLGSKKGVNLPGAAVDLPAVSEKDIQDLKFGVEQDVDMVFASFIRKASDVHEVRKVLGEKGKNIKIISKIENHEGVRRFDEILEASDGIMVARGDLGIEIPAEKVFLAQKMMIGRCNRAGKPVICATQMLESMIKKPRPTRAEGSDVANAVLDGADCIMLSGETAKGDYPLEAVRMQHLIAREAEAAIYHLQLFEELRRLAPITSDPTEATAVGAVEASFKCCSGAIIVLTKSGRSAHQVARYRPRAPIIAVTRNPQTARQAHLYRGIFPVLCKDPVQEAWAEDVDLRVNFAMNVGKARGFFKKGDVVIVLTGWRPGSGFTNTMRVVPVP
smiles,measurement,setting,value
CC1=C2[C@@H]3OC(=O)[C@H](C)[C@H]3CC[C@@]2(C)C=CC1=O,Potency,[1],31.6 µM (active)
same,Potency,[2],> 46 µM
same,Potency,[3],> 46 µM
same,outcome,[4],inactive
same,outcome,[5],inactive
same,Potency,[6],inactive
same,Potency,[7],inactive
same,Potency,[8],inactive
CCOC(=O)c1cc(C)n(CCc2cnc[nH]2)c1C,"activity change, negative = inhibition",[9],3.65%
same,outcome,[10],inactive
same,Potency,[2],> 20.6 µM
C=C(C)[C@H]1Cc2c(ccc3c2O[C@H]2COc4cc(OC)c(OC)cc4[C@@H]2C3=O)O1,"activity change, negative = inhibition",[9],7.51% [at 38 µM]
same,Potency,[2],> 46 µM
same,Potency,[3],> 46 µM
same,outcome,[4],inactive
same,outcome,[5],inactive
same,Potency,[11],inactive
same,Potency,[8],2.51 µM (active)
same,outcome,[12],inactive
same,outcome,[13],inactive
same,outcome,[14],inactive
same,outcome,[15],inactive
COc1ccc(C[C@@H]2NC[C@H](O)[C@H]2OC(C)=O)cc1,Potency,[1],inactive
same,Potency,[2],> 46 µM
same,Potency,[3],> 46 µM
same,outcome,[4],inactive
same,outcome,[5],inactive
same,Potency,[6],inactive
same,Potency,[8],inactive
O=C(COc1ccc2ccccc2c1)N1CCN(C2CCN(Cc3ccccc3)CC2)CC1,"activity change, negative = inhibition",[9],9.29%
same,outcome,[10],inactive
same,Potency,[2],> 20.6 µM
O=P(c1ccccc1)(c1ccccc1)N1CC2(CC2)CC(O)(c2ccccc2)C1 (stereo unspecified),Potency,[1],inactive
C[C@@H]1O[C@@H](O[C@H]2C[C@@H](O)[C@]3(CO)[C@@H]4[C@@H](O)C[C@]5(C)[C@H]([C@@H]6COC(=O)C6)CC[C@@]5(O)[C@H]4CC[C@@]3(O)C2)[C@H](O)[C@H](O)[C@@H]1O,Potency,[1],inactive
same,outcome,[10],inactive
same,Potency,[2],> 46 µM
same,Potency,[3],> 46 µM
same,outcome,[5],inactive
same,Potency,[11],inactive
same,outcome,[16],inactive
same,outcome,[12],inactive
same,outcome,[13],inactive
same,outcome,[14],inactive
same,outcome,[15],inactive
CN1C[C@H](CO)C=C2c3cccc4[nH]cc(c34)C[C@H]21,Potency,[1],1 µM (active)
same,Potency,[2],> 46 µM
same,Potency,[3],> 46 µM
same,outcome,[4],inactive
same,outcome,[5],inactive
same,Potency,[7],0.0251 µM (active)
COc1ccc(OC)c([C@@H](O)[C@H](C)NC(C)(C)C)c1,"activity change, negative = inhibition",[9],8.72%
same,outcome,[10],inactive
same,activation,[17],0.127%
CN[C@H]1[C@H]2[C@H]3CCN2C[C@@H]1O3,Potency,[1],inactive
same,Potency,[3],> 46 µM
same,outcome,[4],inactive
same,Potency,[6],inactive
same,Potency,[7],inactive
same,Potency,[8],inactive
CN(CCc1ccc(Cl)c(Cl)c1)[C@H]1CCCC[C@H]1N1CCCC1,Potency,[1],31.6 µM (active)
same,Potency,[3],> 46 µM
same,outcome,[4],inactive
same,Potency,[18],inactive
same,Potency,[7],0.0063 µM (active)
same,Potency,[19],inactive
same,outcome,[20],inactive
